# FLuc modulator: firefly luciferase modulation, counter-screen for miR-21 project. P08659. 6.9% of 360,000 active. AID 588342. purified FLuc, Km substrates, luminescence inhibition. Potency, µM (doses to about 57.5 µM), most hits filed as inhibitors; further: nearly all actives have a fitted effect of over 55% in size
# Target sequence (P08659 whole entry, looked up): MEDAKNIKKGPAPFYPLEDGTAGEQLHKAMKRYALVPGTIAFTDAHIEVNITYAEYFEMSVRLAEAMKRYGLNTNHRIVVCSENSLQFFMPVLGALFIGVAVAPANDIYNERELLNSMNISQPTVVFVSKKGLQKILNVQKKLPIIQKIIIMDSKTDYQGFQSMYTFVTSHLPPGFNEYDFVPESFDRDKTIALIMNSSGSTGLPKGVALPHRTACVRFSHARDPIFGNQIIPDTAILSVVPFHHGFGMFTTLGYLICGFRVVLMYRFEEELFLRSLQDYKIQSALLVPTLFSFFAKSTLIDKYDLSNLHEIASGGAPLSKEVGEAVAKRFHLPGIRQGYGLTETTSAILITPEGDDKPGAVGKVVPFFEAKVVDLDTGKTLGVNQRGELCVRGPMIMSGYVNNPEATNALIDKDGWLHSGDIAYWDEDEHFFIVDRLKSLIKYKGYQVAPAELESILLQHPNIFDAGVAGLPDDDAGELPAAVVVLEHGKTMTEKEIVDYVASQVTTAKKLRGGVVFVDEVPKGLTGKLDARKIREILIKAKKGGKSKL
#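 Biochemical qHTS of compounds, final roughly 60 µM downward over six points, against 10 nM purified firefly luciferase using Km concentrations of substrates (10 uM D-luciferin, 10 uM ATP) in Tris acetate pH 7.5 buffer; luminescence output.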
# NPC1 prom act: NPC1 promoter activation. Huh7 NPC1 promoter luciferase reporter, 24 h. Potency, µM (titrated, usually from 9.22 µM), actives largely listed as activators. 2.4% of 320,000 active. AID 485313; further: nearly all actives have a fitted effect of over 60% in size
#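 Quantitative HTS used a cell-based reporter: Huh7 cells stably bearing the NPC1 promoter upstream of luciferase were treated with compounds for 24 h, and promoter activation was read as luminescence.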
# ELG1 repair inh: inhibitors of ELG1-dependent DNA repair in HEK293T cells; 2.3% of 330,000 active; Potency, µM (highest dose often 46.1 µM), actives largely listed as inhibitors; HEK293T ELG1-luciferase reporter, luminescence, 16 h; DNA damage induced by 5-fluorouridine; further: nearly all actives have a fitted effect of over 55% in size
#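 Overnight (16 hr) co-exposure of 2,000 cells/well to 5-fluorouridine and compound at 37 °C preceded detection. Luciferase was quantified via ONE-Glo luminescence; loss of signal denotes inhibition.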
# SMN2 splice up: increases expression of the SMN2 splice variant. HEK293 SMN2-luciferase splicing reporter, luminescence, 30-36 h. Potency, µM (titrated, usually from 46.1 µM), actives largely listed as activators. 2.8% of 210,000 active. AID 1458; further: nearly all actives have a fitted effect of over 55% in size
#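 qHTS luciferase splicing reporter: luminescence rises when SMN2 exon 7 is included in transfected HEK293 cells. Compound exposure lasted 30-36 h at 37C, with 4.5 mM final sodium butyrate as control, followed by a ONE-Glo read.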
# ELG1 genotox: inducers of genotoxicity in HEK293T ELG1-luciferase cells | HEK293T ELG1-luciferase reporter, luminescence, 16 h | Potency, µM (titrated, usually from 46 µM), usual class: activators | 1.3% of 330,000 active | AID 504466; further: nearly all actives have a fitted effect of over 60% in size
#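 After overnight (16 hr) compound treatment at 37 °C, ELG1-luciferase HEK293T cells were lysed with ONE-Glo; luminescence quantified 30 min later at room temperature.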
# Rab9 prom act: activators of Rab9 promoter; Huh7 Rab9 promoter-luciferase reporter, luminescence, 24 h; Potency, µM (doses to about 9.22 µM), hits mostly activators; 2.8% of 320,000 active; AID 485297; further: nearly all actives have a fitted effect of over 60% in size
#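 Quantitative HTS format; Huh7 Rab9-luciferase reporter cells (1500/well) receive compound 2 h post-plating, incubate 24 h at 37 °C, then get luciferase reagent for 10 min before luminescence reading.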
# Numbers stand for hits; n = inactive; u = inconclusive; x = no result shown; [ ] = another dose, or the depositor's remark. Hits are enriched below; roughly 9.4% of the tested compounds scored in any of these assays. The call rests on the fitted dose curve; in most records, active means well fitted curve in the direction sought with a large enough effect; inconclusive means small, poorly fitted or top-dose-only effect, or another doubt; inactive means no such curve, though single readings can be large; an effect the other way counts as inactive or inconclusive.
SMILES,FLuc modulator,NPC1 prom act,ELG1 repair inh,SMN2 splice up,ELG1 genotox,Rab9 prom act
COc1ccccc1CNC(=O)Cn1c(=O)oc2cc(S(=O)(=O)N3CCC(C)CC3)ccc21,n,x,x,n,x,x
O=C(Nc1ccn(C2CC(OC(=O)c3ccccc3)C(CO)O2)c(=O)n1)c1ccccc1 (configuration not stated),n,n,u,n,n,n
Cc1ccc(/C(N)=N/OC(=O)CCc2ccccc2)cc1,15µM,n,u,x,u,n
CCOC(=O)/C(C#N)=C\C=C1C=CN(C)C=C1,9.5µM,2.5µM,u,16µM,u,3.5µM
O=C(c1cc(-c2ccncc2)nc2ccccc12)N1CCN(c2ncccn2)CC1,x,x,23µM,x,n,x
COc1ccccc1CNc1ccc(-c2nc(C(C)C)no2)cc1[N+](=O)[O-],12µM,x,x,x,x,x
Cc1ccc2occ(CC(=O)Nc3ccc(Cl)c(C(F)(F)F)c3)c2c1,n,x,x,n,x,x
C/C(=N\NC(=O)c1cc(O)ccc1O)c1cccc(NC(=O)c2cccc(Cl)c2)c1,8.5µM,n,u,x,n,n
O=C(Cn1nnc(-c2ccccc2)n1)OCc1ccccc1,u,n,n,n,n,n
O=C(C1CCN(S(=O)(=O)c2cccc3nonc23)CC1)N1CCN(c2ccc(F)cc2)CC1,n,x,x,n,x,x
O/N=C/c1ccc(OCc2ccccc2F)c(Cl)c1,2.7µM,u,u,7.9µM,5.2µM,1.6µM
CC(=O)N/N=C(/C)c1ccc(NC(=O)c2csc(C)c2C)cc1,11µM,2.8µM,u,x,12µM,1.4µM
O=[N+]([O-])c1ccc(Nc2ccc(F)cc2)nc1,n,n,u,n,n,n
CC(C)CC(=O)Nc1ccc(C(=O)COC(=O)C2CCC2)cc1,8.5µM,n,n,x,n,n
O=C(O)c1cc(-c2ccco2)nc2ccccc12,21.3µM,n,n,n,n,n
O=c1c2ccccc2nc2ccc(NCc3ccco3)nn12,10.7µM,u,u,14.1µM,u,u
CC1(C)CC(=O)c2sc(NC(=O)C3COc4ccccc4O3)nc2C1 (configuration not stated),u,n,u,13µM,21µM,u
COc1ccccc1C(=O)Nc1ccc(-c2nc3ccccc3s2)c(C)c1,3.79µM,x,x,x,x,x
O=C(COC(=O)c1cccc2c1C(=O)c1ccccc1C2=O)NC1CCCCC1,u,n,u,n,n,n
CN1/C(=C/c2cccc[n+]2CCO)Sc2ccccc21,n,n,n,x,n,n
CN(C)/C=C/c1onc(-c2ccccc2Cl)c1C#N,23.9µM,u,u,n,u,u
Cc1cc(C)cc(NC(=O)Cn2c(=O)n(Cc3ccc4c(c3)OCO4)c(=O)c3oc4ccccc4c32)c1,n,x,x,x,x,x
Cc1ccc(Cl)cc1NS(=O)(=O)c1ccc2oc(=O)c3ncn(C)c3c2c1,n,x,x,x,x,x
CN(C)/C=C(\C#N)C(=O)N/N=C/c1ccccc1,u,n,u,u,n,2.2µM
N#C/C(=C\c1cc2ccccc2nc1N1CCOCC1)C(=O)Nc1ccc(N2CCOCC2)cc1,n,n,12µM,n,n,n
SMILES,FLuc modulator,NPC1 prom act,ELG1 repair inh,SMN2 splice up,ELG1 genotox,Rab9 prom act
O=C(c1cnc(N2CCCCC2)c2ccccc12)N1CCN(c2ccc(F)cc2)CC1,n,x,x,x,x,x
COc1ccc(Cl)cc1NC(=O)Cn1ncc2c3ccccc3n(Cc3ccccc3)c2c1=O,n,x,x,n,x,x
Cc1nc(-c2cccc(F)c2)sc1CCNC(=O)C(=O)Nc1ccc2c(c1)OCO2,n,x,x,x,x,x
O=C1SC(SCc2ccccc2Cl)=N/C1=C\c1ccc(C(=O)O)cc1,21µM,n,n,n,n,n
COc1cc(C(=O)NCc2nc3cccnc3n2Cc2ccc(C)cc2)cc(OC)c1OC,n,x,x,x,x,x
CN(C)c1ccc(/C=C(/C#N)C(=O)NCc2ccccc2)o1,u,u,u,12.6µM,u,u
CCN1CCN(C(c2ccc(F)cc2)c2c(O)cc(C)n(CCOC)c2=O)CC1 (configuration not stated),n,x,x,x,x,x
Cc1nc(-c2ccc3c(c2)OCCCO3)cs1,7.57µM,1.78µM,u,x,u,1.58µM
Cc1ccccc1OCC(=O)N/N=C/C=C/c1ccccc1,n,n,n,n,n,n
CN(C)S(=O)(=O)c1cccc(NC(=O)COc2ccc(C(=O)c3ccccc3)cc2)c1,u,n,13µM,x,n,n
Cc1ccc(OC(=O)c2ccc3snnc3c2)cc1,9.5µM,n,n,n,n,n
Cc1cc(C)c[n+](CC(=O)c2ccccc2)c1,n,n,n,x,n,n
COc1ccccc1N1CCN(CCN(C(=O)c2ccc(I)cc2)c2ccccn2)CC1,x,n,x,x,x,n
S=C(NCc1ccco1)Nc1cccc(Cl)c1Cl,n,n,15µM,x,n,n
COc1ccc2c(CNCc3ccc(Cl)cc3)c(C(=O)O)n(Cc3ccccc3C)c2c1,n,x,x,x,x,x
O=C(Nc1cccc(C(F)(F)F)c1)c1cc(-c2ccco2)on1,u,n,n,x,n,n
CCCn1c(C)cc(C(=O)CSc2nnc3n(CCC)c(=O)c4ccccc4n23)c1C,n,n,n,n,n,n
c1ccc(Nc2nc(-c3cccs3)cs2)nc1,0.76µM,u,u,3.2µM,u,u
CCn1c(SCc2ccc(C(=O)Nc3nccs3)cc2)nnc1-c1ccc(N)cc1,17µM,n,u,n,n,n
Cn1c(SCc2ccc(C(=O)Nc3nccs3)cc2)nnc1-c1ccccc1,15µM,n,u,n,n,n
O=C(CSCC(=O)Nc1nc(-c2ccc3c(c2)OCO3)cs1)Nc1nccs1,u,n,n,x,n,n
Cc1ccccc1NC(=S)NNC(=O)c1csc2c1CCC(C)C2 (configuration not stated),2.4µM,3.2µM,u,n,u,2.2µM
COC(=O)c1ccccc1NC(=S)N(Cc1ccc2c(c1)OCO2)Cc1cc2ccc(C)cc2[nH]c1=O,n,n,5.8µM,n,n,n
COc1ccccc1Nc1nc(-c2sc(NC(=O)c3cccc(Cl)c3)nc2C)cs1,u,n,n,n,n,n
CCCCn1nnc(NC(=O)c2ccc(-c3cccc(Cl)c3)o2)n1,u,n,n,n,n,n
SMILES,FLuc modulator,NPC1 prom act,ELG1 repair inh,SMN2 splice up,ELG1 genotox,Rab9 prom act
COCC(=O)Nc1cccc(C(F)(F)F)c1,n,n,n,3.5µM,n,n
COc1cc(-c2noc(-c3ccc(N4CCCCC4)c([N+](=O)[O-])c3)n2)cc(OC)c1OC,17µM,x,x,x,x,x
CCN(c1ccccc1C)S(=O)(=O)c1nnc(NC(=O)c2ccc(OC)c(OC)c2)s1,n,x,x,x,x,x
O=C(O)CCn1cc(C2CC(c3ccccc3)=NN2c2ccccc2)c(-c2ccccc2)n1 (configuration not stated),19µM,n,n,n,n,n
COc1ccccc1OCCCn1c(=O)oc2ccccc21,u,n,u,n,n,n
CC(=O)NC1Sc2ccccc2N=C1c1ccccc1 (configuration not stated),12µM,u,u,u,13µM,u
CCc1ccc(OCC(=O)Nc2ccc(S(=O)(=O)N3CCCC3)cc2)c(Br)c1,n,n,n,n,n,n

# From PubChem BioAssay
